Reference: PubChem BioAssay (Tox21)
“And” between values parts separate entries of the source, which are not always exact repeats. Equal values may be shown once. Results filed as inconclusive are left out. Where a call stands in place of a potency, no number is given. More than one record can exist for a structure, and the calls need not agree. The source made the active and inactive calls. Calls come from the whole dose curve; as a rule, active = well fitted curve in the direction sought with a large enough effect in the repeat runs; inconclusive = weak or mixed curves; inactive = no such curve, though single readings can be large; an effect the other way counts as inactive or inconclusive.

Legend:
[1] = A CellTox Green Cytotoxicity Assay to monitor cytotoxicity in HEK293 cells - 32 hour (AID 1224881); note: nearly all actives have a fitted effect of over 40% in size; note: potency is the fitted concentration of half-maximal effect
In short: (§1)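 Nonlytic real-time cytotoxicity: HEK293 + CellTox Green reagent plated, 5 h preincubation, pintool compound addition (23 nL in DMSO), 37 C for 40 h, fluorescence measured at successive time points.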

[2] = A CellTox Green Cytotoxicity Assay to monitor cytotoxicity in HepG2 cells - 0 hour (AID 1224882); note: nearly all actives have a fitted effect of over 35% in size; note: potency is the fitted concentration of half-maximal effect
In short: (§2)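 Read-out is fluorescence of a cyanine dye excluded from live cells that stains DNA of dead HepG2 cells, with signal proportional to cytotoxicity. Plates were read at 0, 8, 16, 24, 32 and 40 h after compound addition.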

[3] = A CellTox Green Cytotoxicity Assay to monitor cytotoxicity in HepG2 cells - 32 hour (AID 1224883); note: nearly all actives have a fitted effect of over 50% in size; note: potency is the fitted concentration of half-maximal effect
In short: as §2

[4] = A CellTox Green Cytotoxicity Assay to monitor cytotoxicity in HEK293 cells - 8 hour (AID 1224884); note: nearly all actives have a fitted effect of over 35% in size; note: potency is the fitted concentration of half-maximal effect
In short: as §1

[5] = qHTS RealTime-Glo MT Cell Viability Assay in HepG2 cells - 16 hour (AID 1224885); note: nearly all actives have a fitted effect of over 50% in size; note: potency is the fitted concentration of half-maximal effect
In short: (§3)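 Real-time, nonlytic viability: 600 HepG2 cells/well mixed with NanoLuc enzyme plus prosubstrate; 5 h settle, compound (DMSO) added by pintool; luminescence monitored over 40 h at 37 C.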

[6] = qHTS RealTime-Glo MT Cell Viability Assay in HEK293 cells - 24 hour (AID 1224886); note: nearly all actives have a fitted effect of over 50% in size; note: potency is the fitted concentration of half-maximal effect
In short: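 Cells + reagent dispensed (600 cells/well, HEK293) → 5 h at 37 C/5% CO2 → 23 nL compound in DMSO pinned → 40 h at 37 C → luminescence read at 0, 8, 16, 24, 32, 40 h.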

[7] = qHTS RealTime-Glo MT Cell Viability Assay in HEK293 cells - 8 hour (AID 1224887); note: nearly all actives have a fitted effect of over 50% in size; note: potency is the fitted concentration of half-maximal effect
In short: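 Cells were seeded together with NanoLuc luciferase and a prosubstrate that viable cells reduce to a luciferase substrate. After a 5 h incubation at 37 C/5% CO2, compounds were added and luminescence was measured repeatedly during 40 h of treatment.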

[8] = A CellTox Green Cytotoxicity Assay to monitor cytotoxicity in HEK293 cells - 16 hour (AID 1224888); note: nearly all actives have a fitted effect of over 35% in size; note: potency is the fitted concentration of half-maximal effect
In short: as §1

[9] = qHTS RealTime-Glo MT Cell Viability Assay in HepG2 cells - 0 hour (AID 1224889); note: nearly all actives have a fitted effect of over 50% in size
In short: as §3

[10] = A CellTox Green Cytotoxicity Assay to monitor cytotoxicity in HepG2 cells - 8 hour (AID 1224890); note: nearly all actives have a fitted effect of over 45% in size; note: potency is the fitted concentration of half-maximal effect
In short: as §2

| SMILES | Potency [1] | Potency [2] | Potency [3] | Potency [4] | Potency [5] | Potency [6] | Potency [7] | Potency [8] | Potency [9] | Potency [10] |
| --- | --- | --- | --- | --- | --- | --- | --- | --- | --- | --- |
| CN=C=O | inactive | inactive | inactive | inactive | inactive | inactive | inactive | inactive | inactive | inactive |
| O=[N+]([O-])c1cccc2cccc([N+](=O)[O-])c12 | inactive | inactive | inactive | inactive | inactive | inactive | inactive | inactive | inactive |  |
| CN1CCc2cc3c(cc2C1O)OCO3 (centres undefined) | inactive | inactive | inactive | inactive | inactive | inactive | inactive | inactive | inactive | inactive |
| O=C(N[C@H]1N=C(c2ccccc2F)c2cccc3c2N(CC3)C1=O)c1cc2ccccc2[nH]1 | inactive | inactive | inactive | inactive | inactive | inactive | inactive | inactive | inactive | inactive |
| Clc1cc(Cl)c(-c2cc(Cl)c(Cl)cc2Cl)cc1Cl | inactive | inactive | inactive | inactive | inactive | inactive | inactive | inactive | inactive |  |
| CCCCN(CCCC)C(=S)[S-].CCCCN(CCCC)C(=S)[S-].[Ni+2] | inactive | inactive | inactive | inactive | inactive | inactive | inactive | inactive | inactive |  |
| [O]=[Cr][O][Cr]=[O] | inactive | inactive | inactive | inactive | inactive | inactive | inactive | inactive | inactive | inactive |
| CCCCCCC[CH2][Sn]([Cl])([Cl])[CH2]CCCCCCC | inactive | inactive | inactive | inactive | inactive | inactive | inactive | inactive | inactive | inactive |
| C=CC(=C)C | inactive | inactive | inactive | inactive | inactive | inactive | inactive | inactive | inactive |  |
| C=CCBr | inactive | inactive | inactive | inactive | inactive | inactive | inactive | inactive | inactive | inactive |
| CC(=O)[O-].CC(=O)[O-].O.O.[Zn+2] | inactive | inactive | inactive | inactive | inactive | inactive | inactive | inactive | inactive | inactive |
| CC[N+]1(CC)CCC(OC(=O)C(O)(c2ccccc2)c2ccccc2)C1 (centres undefined) | inactive | inactive | inactive | inactive | inactive | inactive | inactive | inactive | inactive | inactive |
| O=S(=O)(NS(=O)(=O)C(F)(F)F)C(F)(F)F | inactive | inactive | 48.9 µM (active) | inactive | inactive | 1.23 µM (active) | inactive | inactive | inactive | inactive |
| CC(=O)[O-].CC(=O)[O-].CC(=O)[O-].[Cr+3] | inactive | inactive | inactive | inactive | inactive | inactive | inactive | inactive | inactive | inactive |
| N#CSCc1ccccc1 | inactive | inactive | inactive | inactive | inactive | inactive | inactive | inactive | inactive | inactive |
| CC(Cc1ccc(OCC(=O)O)cc1)NCC(O)c1csc(C(F)(F)F)n1 (centres undefined) | inactive | inactive | inactive | inactive | inactive | inactive | inactive | inactive | inactive |  |
| O=[N+]([O-])[O-].[Tl+] | inactive | inactive | inactive | inactive | inactive | inactive | inactive | inactive | inactive |  |
| CN(C)CCc1c[nH]c2ccccc12 | inactive | inactive | inactive | inactive | inactive | inactive | inactive | inactive | inactive |  |
| CNC(=O)/C=C(\C)OP(=O)(OC)OC | inactive | inactive | inactive | inactive | inactive | inactive | inactive | inactive | inactive | inactive |
| C[N+]1(C)[C@@H]2CC[C@H]1CC(OC(=O)C(CO)c1ccccc1)C2 (some centres undefined) | inactive | inactive | inactive | inactive | inactive | inactive | inactive | inactive | inactive | inactive |
| CC(Cc1ccccc1)N(C)Cc1ccco1 (centres undefined) | inactive | inactive | inactive | inactive | inactive | inactive | inactive | inactive | inactive | inactive |
| CC(C)=CC1C(C(=O)OC(C#N)c2cccc(Oc3ccccc3)c2)C1(C)C (centres undefined) | inactive | inactive | inactive | inactive | inactive | inactive | inactive | inactive | inactive |  |

| SMILES | Potency [1] | Potency [2] | Potency [3] | Potency [4] | Potency [5] | Potency [6] | Potency [7] | Potency [8] | Potency [9] | Potency [10] |
| --- | --- | --- | --- | --- | --- | --- | --- | --- | --- | --- |
| [Cl-].[Cl-].[Sn+2] | inactive | inactive | inactive | inactive | inactive | inactive | inactive | inactive | inactive |  |
| CN(C)C(=S)SSC(=S)N(C)C | 4.83 µM (active) and 1.23 µM (active) and 213 nM (active) | inactive | 309 nM (active) and 134 nM (active) | 49 µM (active) and inactive | 48.3 µM (active) and 1.74 µM (active) and 2.68 µM (active) | 272 nM (active) and 195 nM (active) and 21.3 µM (active) | 43 µM (active) and 27.5 µM (active) | 43 µM (active) and 38.9 µM (active) | inactive |  |
| CCN(CC)C(=S)S | 17.5 µM (active) and 4.87 µM (active) and 11 µM (active) | inactive | inactive and 6.88 µM (active) and 21.9 µM (active) | inactive | inactive | 4.87 µM (active) and 12.3 µM (active) | inactive | inactive | inactive |  |
| CCN(CC)Cc1nccn1-c1ccc([N+](=O)[O-])cc1C(=O)c1ccccc1Cl | inactive | inactive | inactive | inactive | inactive | inactive | inactive | inactive | inactive |  |
| COc1nc(C)nc(NC(=O)NS(=O)(=O)c2ccccc2Cl)n1 | inactive | inactive | inactive | inactive | inactive | inactive | inactive | inactive | inactive | inactive |
| O=[N+]([O-])c1cc(C(F)(F)F)c(Cl)c([N+](=O)[O-])c1Nc1ncc(C(F)(F)F)cc1Cl | 24.5 µM (active) | inactive | 4.9 µM (active) | 49 µM (active) | 24.5 µM (active) | 1.74 µM (active) | 5.49 µM (active) | 49 µM (active) | inactive | inactive |
| CCOP(=O)(Sc1ccccc1)Sc1ccccc1 | inactive | inactive | inactive | inactive | inactive | inactive | inactive | inactive | inactive | inactive |
| CCC[CH2][Sn]([CH2]CCC)([CH2]CCC)[CH2]CCC | 13.8 µM (active) | 38.9 µM (active) | 15.5 µM (active) | 49 µM (active) | 6.92 µM (active) | 9.77 µM (active) | 11 µM (active) | 24.5 µM (active) | inactive | 21.9 µM (active) |
| [O-][Cl+3]([O-])([O-])O | inactive | inactive | inactive | inactive | inactive | inactive | inactive | inactive | inactive | inactive |
| O=C(Cl)c1ccccc1F | inactive | inactive | inactive | inactive | inactive | inactive | inactive | inactive | inactive | inactive |
| [F][Sn]([c]1ccccc1)([c]1ccccc1)[c]1ccccc1 | 1.74 µM (active) | inactive | 1.95 µM (active) | 5.49 µM (active) | 0.871 µM (active) | 0.49 µM (active) | 1.74 µM (active) | 6.16 µM (active) | inactive |  |
| CCNc1nc(NC(C)C(C)C)nc(SC)n1 (centres undefined) | inactive | inactive | inactive | inactive | inactive | inactive | inactive | inactive | inactive |  |
| O=C(CCCCl)c1ccc(F)cc1 | inactive | inactive | inactive | inactive | inactive | inactive | inactive | inactive | inactive |  |
| CC(C)C(Br)C(=O)NC(N)=O (centres undefined) | inactive | inactive | inactive | inactive | inactive | inactive | inactive | inactive | inactive |  |
| O=c1c2ccccc2c(=O)c2c1cc(Cl)c1[nH]c3c([nH]c12)c(Cl)cc1c(=O)c2ccccc2c(=O)c13 | inactive | inactive | inactive | inactive | inactive | inactive | inactive | inactive | inactive | inactive |
| CCN(CC)CCN1C(=O)CN=C(c2ccccc2F)c2cc(Cl)ccc21 | inactive | inactive | inactive | inactive | inactive | inactive | inactive | inactive | inactive | inactive |
| CCCN | inactive | inactive | inactive | inactive | inactive | inactive | inactive | inactive | inactive | inactive |
| CCCCn1cc[n+](C)c1 (tested in a mixture with another compound) | inactive | inactive | inactive | inactive | inactive | inactive | inactive | inactive | inactive | inactive |
| BrCC(Br)(Br)Br | inactive | inactive | inactive | inactive | inactive | 45.3 µM (active) | 16.1 µM (active) | inactive | inactive | inactive |
| Clc1ccc(C(c2ccc(Cl)cc2)C(Cl)Cl)cc1 | 49 µM (active) | inactive | inactive | inactive | inactive | 44.4 µM (active) and 43.6 µM (active) | 44.4 µM (active) and 38.9 µM (active) | inactive | inactive | inactive |
| CCn1cc[n+](C)c1 (tested in a mixture with another compound) | inactive | inactive | inactive | inactive | inactive | inactive | inactive | inactive | inactive | inactive |
| O=c1[nH]c2cc(Cl)ccc2n1C1CCNCC1 | inactive | inactive | inactive | inactive | inactive | inactive | inactive | inactive | inactive | inactive |
